# Laboratory results from PubChem BioAssay.
# Values without a mark were called inactive. Active and inactive are the calls of the source.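 The calls were made as follows, unless noted: active = growth inhibition above 50% at the single 2 µM test dose, taken to imply half-maximal potency below 2 µM; inactive = the rest.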
# Experiment: antimalarial activity against Dd2 strain (AID 2302);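 also: 0% = DMSO untreated growth and 100% = chloroquine plus artemisinin killed control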
# Conditions: P. falciparum Dd2 in RBCs, LDH growth readout, 72 h; at 2 µM; stronger effect = higher value
row,Structure (SMILES),growth inhibition
1,O=C(Nc1cccc(CN2CCN(C(=O)c3cccc(F)c3)CC2)c1)c1ccco1,55% (active)
2,Cc1cc(-c2ccc3c(c2)CCN(CCC2CCC(NC(=O)/C=C/c4cccc(F)c4)CC2)CC3)on1 (stereo not given),19%
3,CN(C)c1ccc(CN2CCC(NC(=O)c3ccc(-c4ccccc4Cl)s3)CC2)cc1,27%
4,CC(C)c1ccc(NC(=O)c2ccc(C(=O)NC3CCN(Cc4ccsc4)C3)cc2)cc1 (stereo not given),28%
5,COc1ccc2nccc(N3CCC(NCCNCc4ccc5c(n4)NC(=O)CO5)C3)c2n1 (stereo not given),47%
6,FC(F)(F)c1ccc2nc(-c3ccc(-c4cccc(CNCc5cnn(-c6ccccc6)n5)c4)cc3)[nH]c2c1,83% (active)
7,Brc1cc(Br)c2c(c1)C(NCCCNc1nc3ncccc3[nH]1)CCN2 (stereo not given),83% (active)
8,O=C(COc1ccccc1)Nn1cnc2ccccc21,-3%
9,CC1CC(C)CN(CCCNc2ccc(C(=O)Nc3ccc(C(F)(F)F)cc3)cc2[N+](=O)[O-])C1 (stereo not given),99% (active)
10,O=C(NCCN1CCCC1)c1ccc(-c2ccc(-c3nc4ccccc4[nH]3)s2)cc1,3%
11,COc1ccc(Cc2c(N)nc3nc(N)nc(N)c3c2C)cc1,3%
12,CN(C)CCN(C)Cc1ccc(-c2cccc(NC(=O)c3ccc(Cl)cc3)c2)cc1,71% (active)
13,CCC1CN2CCc3cc(OC)c(OC)cc3C2CC1CC1NCCc2cc(OC)c(OC)cc21 (stereo not given),98% (active)
14,COc1cc2c(cc1CCNCCCCNCCc1cc3c(cc1OC)CCCC3)CCCC2,36%
15,O=C(c1ccc(Cl)c(Cl)c1)N1CCc2c([nH]c3ccccc23)C1CN1CCCC1 (stereo not given),16%
16,CC(C)(C)C/C=C\c1ccc(C(=O)NCC2CC2)cc1,88% (active)
17,c1ccc(CNCc2cccc(-c3ccc(-c4nc5ccccc5[nH]4)s3)c2)cc1,63% (active)
18,O=C(NCCCCN1CCC(c2ccc(C(F)(F)F)cc2C(F)(F)F)CC1)c1ccc(NC(=O)c2ccc(Cl)cc2)cc1,59% (active)
19,FC(F)(F)c1ccc2nc(-c3ccc(-c4cccc(CNCc5cnn(-c6ccccc6)n5)c4)s3)[nH]c2c1,91% (active)
20,Cc1cc(N[C@@H](CC(C)C)C(=O)NC2CCCC2)nc(NCCc2ccc(F)cc2)n1,47%

row,Structure (SMILES),growth inhibition
1,CC1(C)N=C(N)N=C(N)N1c1ccc([N+](=O)[O-])cc1,1%
2,Cc1[nH]c(C)c(-c2ccc(C(F)(F)F)cc2)c(=O)c1Br,96% (active)
3,CCOC(=O)c1ccc(OCc2ccc(-c3ccccc3)cc2)cc1,-1%
4,Cc1cccc(-n2c(=O)c3c4c(sc3n3c(SCCC(C)C)nnc23)CCCC4)c1,8%
5,COc1ccc(NC(=O)[C@H](Cc2ccccc2)Nc2cc(C)nc(NCCc3cccnc3)n2)cc1,5%
6,CC(C)(C)c1ccc2nc(-c3ccc(C(=O)NCCCc4ccccc4)cc3)[nH]c2c1,14%
7,Cc1cc(NN=Cc2ccc(F)cc2)c2ccc(C(F)(F)F)cc2n1,24%
8,CC(=O)Nc1ncc(C(=O)Nc2ccc(-c3cccc(-c4nc5ccc(F)cc5[nH]4)c3)cc2)s1,85% (active)
9,COc1cc(C(=O)NC2CCN(Cc3ccccc3)CC2)ccc1-c1nc2cc(Cl)c(C)cc2[nH]1,97% (active)
10,COc1cc(C(=O)Nc2cccc(-c3nc4ccccc4[nH]3)c2)ccc1OC(C)=O,37%
11,CCCN1CCC2(CC1)NC(C(=O)NCCC(C)C)Cc1c2[nH]c2cc(Cl)ccc12 (stereo not given),0%
12,Nc1cc(-c2ccc(-c3cccs3)s2)nc2ccccc12,50% (active)
13,CN1CCC(Oc2ccc(CN3CC[C@H](NC(=O)c4ccc(Cl)c(Cl)c4)C3)c3ccccc23)C1 (stereo not given in full),82% (active)
14,Cc1c(C(=O)[C@@H]2C[C@H]2CN2CCC(N3CCCC3)CC2)sc2ccccc12,9%
15,O=S(=O)(NCCN1CCCC1)c1ccc(-c2ccc(CNCc3ccc(F)cc3)cc2)cc1,44%
16,Cn1cnc(CCNC(=O)c2ccc(-c3ccc(-c4nc5ccc(C(F)(F)F)cc5[nH]4)s3)cc2)c1,99% (active)
17,COc1ccc2c(NN=CC=Cc3ccccc3)cc(C)nc2c1,56% (active)
18,CCCCC(CCCC)CN1C(=O)C(c2ccccc2)(c2ccccc2)N=C1N,96% (active)
19,O=C(NC1CCC(N2CCCC(OCc3ccccc3)C2)CC1)c1cc2ccccc2[nH]1 (stereo not given),11%
20,Fc1cc(Cl)ccc1Nc1ccnc2cc(-c3ccc(CN4CCSCC4)o3)ccc12,99% (active)

# Experiment: human hepatoma cell viability loss – ATP luminescence, cytotoxicity control for P. falciparum antimalarial project, primary screen (AID 2303;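 active = inhibition above 50%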;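 also: 0% = DMSO wells and 100% = digitonin-killed cells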)
# Conditions: HepG2 viability, 24-48 h, at 10 µM, stronger effect = higher value
row,Structure (SMILES),inhibition
1,O=C(Nc1cccc(CN2CCN(C(=O)c3cccc(F)c3)CC2)c1)c1ccco1,7%
2,Cc1cc(-c2ccc3c(c2)CCN(CCC2CCC(NC(=O)/C=C/c4cccc(F)c4)CC2)CC3)on1 (stereo not given),23%
3,CN(C)c1ccc(CN2CCC(NC(=O)c3ccc(-c4ccccc4Cl)s3)CC2)cc1,35%
4,CC(C)c1ccc(NC(=O)c2ccc(C(=O)NC3CCN(Cc4ccsc4)C3)cc2)cc1 (stereo not given),17%
5,COc1ccc2nccc(N3CCC(NCCNCc4ccc5c(n4)NC(=O)CO5)C3)c2n1 (stereo not given),0%
6,FC(F)(F)c1ccc2nc(-c3ccc(-c4cccc(CNCc5cnn(-c6ccccc6)n5)c4)cc3)[nH]c2c1,19%
7,Brc1cc(Br)c2c(c1)C(NCCCNc1nc3ncccc3[nH]1)CCN2 (stereo not given),5%
8,O=C(COc1ccccc1)Nn1cnc2ccccc21,2%
9,CC1CC(C)CN(CCCNc2ccc(C(=O)Nc3ccc(C(F)(F)F)cc3)cc2[N+](=O)[O-])C1 (stereo not given),31%
10,O=C(NCCN1CCCC1)c1ccc(-c2ccc(-c3nc4ccccc4[nH]3)s2)cc1,22%
11,COc1ccc(Cc2c(N)nc3nc(N)nc(N)c3c2C)cc1,64% (active)
12,CN(C)CCN(C)Cc1ccc(-c2cccc(NC(=O)c3ccc(Cl)cc3)c2)cc1,69% (active)
13,CCC1CN2CCc3cc(OC)c(OC)cc3C2CC1CC1NCCc2cc(OC)c(OC)cc21 (stereo not given),42%
14,COc1cc2c(cc1CCNCCCCNCCc1cc3c(cc1OC)CCCC3)CCCC2,100% (active)
15,O=C(c1ccc(Cl)c(Cl)c1)N1CCc2c([nH]c3ccccc23)C1CN1CCCC1 (stereo not given),83% (active)
16,CC(C)(C)C/C=C\c1ccc(C(=O)NCC2CC2)cc1,0%
17,c1ccc(CNCc2cccc(-c3ccc(-c4nc5ccccc5[nH]4)s3)c2)cc1,8%
18,O=C(NCCCCN1CCC(c2ccc(C(F)(F)F)cc2C(F)(F)F)CC1)c1ccc(NC(=O)c2ccc(Cl)cc2)cc1,4%
19,FC(F)(F)c1ccc2nc(-c3ccc(-c4cccc(CNCc5cnn(-c6ccccc6)n5)c4)s3)[nH]c2c1,38%
20,Cc1cc(N[C@@H](CC(C)C)C(=O)NC2CCCC2)nc(NCCc2ccc(F)cc2)n1,15%

row,Structure (SMILES),inhibition
1,CC1(C)N=C(N)N=C(N)N1c1ccc([N+](=O)[O-])cc1,3%
2,Cc1[nH]c(C)c(-c2ccc(C(F)(F)F)cc2)c(=O)c1Br,-5%
3,CCOC(=O)c1ccc(OCc2ccc(-c3ccccc3)cc2)cc1,18%
4,Cc1cccc(-n2c(=O)c3c4c(sc3n3c(SCCC(C)C)nnc23)CCCC4)c1,-2%
5,COc1ccc(NC(=O)[C@H](Cc2ccccc2)Nc2cc(C)nc(NCCc3cccnc3)n2)cc1,11%
6,CC(C)(C)c1ccc2nc(-c3ccc(C(=O)NCCCc4ccccc4)cc3)[nH]c2c1,11%
7,Cc1cc(NN=Cc2ccc(F)cc2)c2ccc(C(F)(F)F)cc2n1,4%
8,CC(=O)Nc1ncc(C(=O)Nc2ccc(-c3cccc(-c4nc5ccc(F)cc5[nH]4)c3)cc2)s1,47%
9,COc1cc(C(=O)NC2CCN(Cc3ccccc3)CC2)ccc1-c1nc2cc(Cl)c(C)cc2[nH]1,-3%
10,COc1cc(C(=O)Nc2cccc(-c3nc4ccccc4[nH]3)c2)ccc1OC(C)=O,16%
11,CCCN1CCC2(CC1)NC(C(=O)NCCC(C)C)Cc1c2[nH]c2cc(Cl)ccc12 (stereo not given),13%
12,Nc1cc(-c2ccc(-c3cccs3)s2)nc2ccccc12,32%
13,CN1CCC(Oc2ccc(CN3CC[C@H](NC(=O)c4ccc(Cl)c(Cl)c4)C3)c3ccccc23)C1 (stereo not given in full),52% (active)
14,Cc1c(C(=O)[C@@H]2C[C@H]2CN2CCC(N3CCCC3)CC2)sc2ccccc12,16%
15,O=S(=O)(NCCN1CCCC1)c1ccc(-c2ccc(CNCc3ccc(F)cc3)cc2)cc1,42%
16,Cn1cnc(CCNC(=O)c2ccc(-c3ccc(-c4nc5ccc(C(F)(F)F)cc5[nH]4)s3)cc2)c1,75% (active)
17,COc1ccc2c(NN=CC=Cc3ccccc3)cc(C)nc2c1,18%
18,CCCCC(CCCC)CN1C(=O)C(c2ccccc2)(c2ccccc2)N=C1N,28%
19,O=C(NC1CCC(N2CCCC(OCc3ccccc3)C2)CC1)c1cc2ccccc2[nH]1 (stereo not given),38%
20,Fc1cc(Cl)ccc1Nc1ccnc2cc(-c3ccc(CN4CCSCC4)o3)ccc12,17%
